This is one part of a sample in which the strongest signals are shown more often than they occur.
How the values were obtained:
Test in all cases: glycan array binding signal (z-score within array); higher = stronger binding
Details in all cases: glycan notation: IUPAC condensed, linker removed
[1] = target: Gal3S(b1-4)[Fuc(a1-3)]GlcNAc
Summary of the method: (§1)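 Glycan array data came from 3228 arrays in the Consortium for Functional Glycomics database, and only arrays with an available protein sequence were kept. Glycan names were put into IUPAC-condensed notation, and columns mapping to the same glycan were averaged. The binding signal is a within-array Z-score, averaged across arrays of one protein sequence run at different concentrations or buffers and across linkers. A negative Z-score can be read as non-binding.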

Gal3S6S(b1-4)GlcNAc6S = target: Gal3S6S(b1-4)GlcNAc6S
Summary of the method: as §1

Gal6S(b1-3)GlcNAc6S = target: Gal6S(b1-3)GlcNAc6S
Summary of the method: as §1

Gal6S(b1-4)GlcNAc6S = target: Gal6S(b1-4)GlcNAc6S
Summary of the method: as §1

[2] = target: GalNAc(a1-3)Fuc(a1-2)Gal(b1-4)GlcNAc(b1-3)[GalNAc(a1-3)Fuc(a1-2)Gal(b1-4)GlcNAc(b1-6)]GalNAc
Summary of the method: as §1

[3] = target: GalNAc(b1-3)Gal(a1-4)Gal(b1-4)GlcNAc
Summary of the method: as §1

GalNAc(b1-4)Gal(b1-4)Glc = target: GalNAc(b1-4)Gal(b1-4)Glc
Summary of the method: as §1

[4] = target: GalNAc(b1-4)GlcNAc(b1-3)GalNAc(b1-4)GlcNAc
Summary of the method: as §1

GalNAc(b1-4)GlcNAc6S = target: GalNAc(b1-4)GlcNAc6S
Summary of the method: as §1

GalNAc6S(b1-4)GlcNAc = target: GalNAc6S(b1-4)GlcNAc
Summary of the method: as §1

[5] = target: GlcA3S(b1-3)Gal(b1-4)GlcNAc(b1-3)Gal(b1-4)Glc
Summary of the method: as §1

[6] = target: GlcNAc(b1-2)[GlcNAc(b1-4)]Man(a1-3)[GlcNAc(b1-4)][GlcNAc(b1-2)Man(a1-6)]Man(b1-4)GlcNAc(b1-4)GlcNAc
Summary of the method: as §1

[7] = target: GlcNAc(b1-3)Gal(b1-4)GlcNAc(b1-3)Gal(b1-4)GlcNAc(b1-2)[GlcNAc(b1-3)Gal(b1-4)GlcNAc(b1-3)Gal(b1-4)GlcNAc(b1-6)]Man(a1-6)[GlcNAc(b1-3)Gal(b1-4)GlcNAc(b1-3)Gal(b1-4)GlcNAc(b1-2)Man(a1-3)]Man(b1-4)GlcNAc(b1-4)[Fuc(a1-6)]GlcNAc
Summary of the method: as §1

[8] = target: GlcNAc(b1-3)Gal(b1-4)GlcNAc(b1-3)Gal(b1-4)GlcNAc(b1-3)Gal(b1-4)GlcNAc(b1-2)[GlcNAc(b1-3)Gal(b1-4)GlcNAc(b1-3)Gal(b1-4)GlcNAc(b1-3)Gal(b1-4)GlcNAc(b1-6)]Man(a1-6)[GlcNAc(b1-3)Gal(b1-4)GlcNAc(b1-3)Gal(b1-4)GlcNAc(b1-3)Gal(b1-4)GlcNAc(b1-2)Man(a1-3)]Man(b1-4)GlcNAc(b1-4)[Fuc(a1-6)]GlcNAc
Summary of the method: as §1

[9] = target: GlcNAc(b1-3)Gal(b1-4)GlcNAc(b1-3)Gal(b1-4)GlcNAc(b1-3)Gal(b1-4)GlcNAc(b1-3)Gal(b1-4)GlcNAc(b1-2)Man(a1-3)[GlcNAc(b1-3)Gal(b1-4)GlcNAc(b1-3)Gal(b1-4)GlcNAc(b1-3)Gal(b1-4)GlcNAc(b1-3)Gal(b1-4)GlcNAc(b1-2)Man(a1-6)]Man(b1-4)GlcNAc(b1-4)[Fuc(a1-6)]GlcNAc
Summary of the method: as §1

[10] = target: GlcNAc(b1-4)GlcNAc(b1-4)GlcNAc
Summary of the method: as §1

Man(a1-6)Man = target: Man(a1-6)Man
Summary of the method: as §1

[11] = target: Neu5Ac(a2-3)Gal(b1-3)GalNAc
Summary of the method: as §1

[12] = target: Neu5Ac(a2-3)Gal(b1-3)GlcNAc(b1-3)Gal(b1-3)GlcNAc
Summary of the method: as §1

[13] = target: Neu5Ac(a2-3)Gal(b1-3)[Fuc(a1-4)]GlcNAc
Summary of the method: as §1

[14] = target: Neu5Ac(a2-3)Gal(b1-4)GlcNAc(b1-2)[Neu5Ac(a2-3)Gal(b1-4)GlcNAc(b1-6)]Man(a1-6)[Neu5Ac(a2-3)Gal(b1-4)GlcNAc(b1-2)Man(a1-3)][GlcNAc(b1-4)]Man(b1-4)GlcNAc(b1-4)GlcNAc
Summary of the method: as §1

[15] = target: Neu5Ac(a2-3)Gal(b1-4)[Fuc(a1-3)]GlcNAc(b1-3)Gal
Summary of the method: as §1

[16] = target: Neu5Ac(a2-3)Gal(b1-4)[Fuc(a1-3)]GlcNAc6S
Summary of the method: as §1

[17] = target: Neu5Ac(a2-3)Gal6S(b1-4)[Fuc(a1-3)]GlcNAc
Summary of the method: as §1

[18] = target: Neu5Ac(a2-6)Gal(b1-4)GlcNAc(b1-2)Man(a1-3)[GlcNAc(b1-2)Man(b1-4)GlcNAc(b1-2)Man(a1-6)]Man(b1-4)GlcNAc(b1-4)GlcNAc
Summary of the method: as §1

[19] = target: Neu5Ac(a2-6)Gal(b1-4)GlcNAc(b1-2)Man(a1-3)[Man(a1-6)]Man(b1-4)GlcNAc(b1-4)GlcNAc
Summary of the method: as §1

[20] = target: Neu5Ac(a2-6)Gal(b1-4)GlcNAc(b1-3)Gal(b1-4)[Fuc(a1-3)]GlcNAc(b1-3)Gal(b1-4)[Fuc(a1-3)]GlcNAc
Summary of the method: as §1

[21] = target: Neu5Ac(a2-6)Gal(b1-4)GlcNAc6S
Summary of the method: as §1

[22] = target: Neu5Ac(a2-8)Neu5Ac(a2-3)Gal(b1-4)GlcNAc
Summary of the method: as §1

B1: NK11 (Sus scrofa) (peptide)
chain: KISKRILTGKK
[1]
  glycan array binding signal (z-score): 2.52
Gal3S6S(b1-4)GlcNAc6S
  glycan array binding signal (z-score): 1.05
Gal6S(b1-3)GlcNAc6S
  glycan array binding signal (z-score): 3.65
Gal6S(b1-4)GlcNAc6S
  glycan array binding signal (z-score): 2.58
[2]
  glycan array binding signal (z-score): -0.542
[3]
  glycan array binding signal (z-score): 0.262
GalNAc(b1-4)Gal(b1-4)Glc
  glycan array binding signal (z-score): -0.229
[4]
  glycan array binding signal (z-score): -0.419
GalNAc(b1-4)GlcNAc6S
  glycan array binding signal (z-score): 2.55
GalNAc6S(b1-4)GlcNAc
  glycan array binding signal (z-score): 0.009
[5]
  glycan array binding signal (z-score): -1.34
[6]
  glycan array binding signal (z-score): -0.207
[7]
  glycan array binding signal (z-score): 2.97
[8]
  glycan array binding signal (z-score): 2.73
[9]
  glycan array binding signal (z-score): 0.231
[10]
  glycan array binding signal (z-score): -0.597
Man(a1-6)Man
  glycan array binding signal (z-score): -0.205
[11]
  glycan array binding signal (z-score): 0.104
[12]
  glycan array binding signal (z-score): -0.342
[13]
  glycan array binding signal (z-score): -0.073
[14]
  glycan array binding signal (z-score): 0.405
[15]
  glycan array binding signal (z-score): 0.515
[16]
  glycan array binding signal (z-score): 3.52
[17]
  glycan array binding signal (z-score): -0.648
[18]
  glycan array binding signal (z-score): 2.33
[19]
  glycan array binding signal (z-score): 1.52
[20]
  glycan array binding signal (z-score): -0.044
[21]
  glycan array binding signal (z-score): 0.729
[22]
  glycan array binding signal (z-score): -1.78

— the supplement of paper PMC8728848
